MLL AF4-AF9 inh = blocks AF4 peptide binding to human AF9. P42568. AlphaScreen, biotin-AF4 peptide binding to FLAG-AF9. inhibition, % at 10 µM. hit rate 0.47% among 350,000. AID 651704;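 active = every replicate reaching a set inhibition limit, whatever the replicate mean, cut at about 25% in these data; inconclusive = mean inhibition reaches that limit but some replicates miss it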;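 also: 0% = plate neutral control median and 100% = total signal loss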
INS-1E GSIS act = primary screen for activators of insulin secretion dependent on glucose, INS-1E cells, GLuc reporter luminescence; INS-1E GLuc reporter insulin secretion, 2-3 h; activation, % at 16.6 µM; hit rate 0.61% among 370,000;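 active = lowest replicate activation of at least 40%, so every replicate reaches that level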;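 also: 0% = median of neutral control wells and 100% = median of IBMX positive control wells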
RAD54 inh = RAD54 (human) branch migration inhibition; Q92698; RAD54 Holliday junction branch migration, FAM/BHQ fluorescence; inhibition, % at 10.4 µM; hit rate 0.14% among 360,000; AID 602329;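 active = mean normalized replicate activity at least 40 and at least half of replicates scoring 40 or more; inconclusive = only one of the two criteria met; inactive = mean below 40 and under half of replicates reaching 40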;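 also: 0% = median of neutral control wells and 100% = median of positive control wells; inhibitors cause a drop in the FAM fluorescence signal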
ERAP1 inh = ERAP1 (human) enzyme inhibition | Q9NZ08 | recombinant ERAP1, Leu-AMC fluorescence, 60 min | inhibition, % at 10.7 µM | hit rate 0.15% among 340,000;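 active = mean replicate inhibition of at least 30%, or all replicates individually reaching that 30% level; inactive = mean below 30% and not every replicate reaching it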;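 also: 0% = neutral control wells and 100% = L-leucinethiol positive control wells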
RAD52 anneal inh = RAD52 (human) annealing inhibition | P43351 | recombinant RAD52 DNA annealing, FRET fluorescence | inhibition, % at 18.7 µM | hit rate 0.46% among 360,000 | AID 651710;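 active = every replicate showing at least 50% inhibition; inconclusive = mean inhibition at least 50% but not in every replicate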
PGC1a acetyl inh = lowers PGC1a acetylation signal in U2OS cells; AlphaScreen anti-acetyl-lysine; with virally co-expressed GCN5 acetyltransferase; inhibition, % at 15.6 µM; hit rate 0.17% among 350,000;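 active = every replicate shows inhibition of at least 40%; inconclusive = mean inhibition at least 40% but some replicate below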;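 also: 0% = neutral control wells and 100% = positive control wells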
Starred values were filed as active, the others as inactive; ? = inconclusive; · = no result given. Shown are actives, neighbours in structure and some others; about 1.4% of the full set was active somewhere.

SMILES	MLL AF4-AF9 inh	INS-1E GSIS act	RAD54 inh	ERAP1 inh	RAD52 anneal inh	PGC1a acetyl inh
O=C(CN1CCN(S(=O)(=O)N2CCOCC2)CC1)Nc1ccc(Cl)c(Cl)c1	0.6	-9.0	-3.9	122.4*	-8.2	·
CC1CC1C(=O)Nc1cc(C(F)(F)F)ccc1N1CCOCC1 (stereo not drawn)	-1.9	47.6*	10.8	1.1	-7.8	33.9
O=C(O)C1C2C=CC(C2)C1C(=O)Nc1ccc2c(c1)OCCO2 (stereo not drawn)	·	·	1.1	·	·	-6.9
CCCN1C(=O)/C(=C2/C=Cc3ccccc3N2CC)SC1=S	26.3*	-2.0	5.0	-0.7	-9.3	10.4
CC(C)Nc1nc(NC(N)=S)nc(NC(C)(C)C)n1	-1.2	44.0*	·	-11.0	-2.0	7.6
COc1ccc(N2CCN(C3CCCN(S(=O)(=O)c4ccc(C)cc4C)C3)CC2)cc1 (stereo not drawn)	31.6*	7.0	-15.7	-2.1	-14.7	6.2
Cc1ccc(Nc2nc(-c3ccc(O)c(O)c3)cs2)nc1	42.2*	-2.3	·	2.1	-17.9	·
Cc1ccc(CS(=O)Cc2ccc(C(=O)NCc3ccccc3)o2)cc1 (stereo not drawn)	-0.9	43.4*	-3.7	1.5	1.6	3.5
CNC[C@H]1OCCCC[C@H](C)Oc2ccc(NC(=O)CCC(F)(F)F)cc2C(=O)N([C@@H](C)CO)C[C@H]1C	·	3.1	·	·	·	-3.4
COC(=O)N1CCCCC1c1cc(C(=O)NCc2ccc(Cl)c(Cl)c2)no1 (stereo not drawn)	2.6	73.2*	1.4	-1.0	-14.7	-0.9
O=C1C=CC(=O)c2c(O)c(N3CCN(CCO)CC3)c(Cl)c(O)c21	14.4	-35.0	·	5.1	29.5	50.5*
CCOc1c2ccc(C(=O)NCCc3ccc(C)cc3)cc2nn1CC	-17.9	-3.5	2.2	-1.6	-13.0	7.9
C[C@H](CO)N1C[C@H](C)[C@@H](CN(C)Cc2ccc(Oc3ccccc3)cc2)Oc2ccc(N(C)C)cc2CC1=O	71.7*	-16.4	-20.5	-3.6	10.1	-58.5
O=C(O)c1ccc(Nc2c3ccccc3nc3ccccc23)cc1	0.6	7.1	-23.7	-21.7	-14.7	-3.3
CC(=O)N(C)C[C@@H]1Oc2ncc(C3=CCCC3)cc2C(=O)N([C@@H](C)CO)C[C@@H]1C	-4.7	22.6	-4.8	5.3	-2.2	-5.5
COc1ccc2c3c(n(C)c2c1)[C@H](CO)N(C(C)=O)CC31CCN(C(=O)NC(C)C)CC1	-0.3	13.8	·	-1.0	3.3	8.0
Cc1cc(C)c2c(=O)[nH]n(C3CCCCCC3)c2n1	0.6	3.7	·	-2.5	-1.8	87.9*
O=C(NCC1OCCc2ccccc21)c1ccc(NC(=O)c2ccc(Cl)cc2)cc1 (stereo not drawn)	·	249.0*	1.1	·	·	3.9
CCCNc1cc(C)oc(=O)c1C(=O)CCC	·	88.1*	-14.2	·	·	-3.1
CN(Cc1ccccc1)c1nc2c(c(=O)[nH]c(=O)n2C)n1Cc1ccccc1F	-6.7	38.9	-0.1	2.1	-8.1	-6.6
Cc1cccc(-c2ccc([C@@H]3[C@H]4CN(C(=O)CN5CCOCC5)CC(=O)N4[C@H]3CO)cc2)c1	1.1	8.6	·	-4.9	6.9	2.2
COC(=O)Cc1c[nH]c2cccc(OCC(O)CN(Cc3ccc([N+](=O)[O-])cc3)C(C)(C)C)c12 (stereo not drawn)	·	-14.4	0.1	4.2	-1.3	-22.5
CN(C)c1nc2sc3c(c2c(=O)n1C)CC(C)(C)OC3	·	27.0	4.1	·	·	-5.7
CCOc1cc(/C=N/n2cnnc2)ccc1O	1.4	34.2	-2.3	2.6	2.6	10.7
Cc1ccc(CNc2nc(N)c([N+](=O)[O-])c(NCc3ccccc3)n2)cc1	·	126.4*	-6.7	·	·	·
SMILES	MLL AF4-AF9 inh	INS-1E GSIS act	RAD54 inh	ERAP1 inh	RAD52 anneal inh	PGC1a acetyl inh
CCC(=O)N1CC2(C1)[C@H](c1ccccc1)[C@H](CO)N2Cc1cccc(Cl)c1	-1.1	4.4	·	-0.5	-2.0	-17.1
CN1CCCCCC1=Nc1ccc([N+](=O)[O-])cc1	-3.3	-1.1	-5.0	·	0.9	34.8
C[C@@H]1CN([C@@H](C)CO)S(=O)(=O)c2ccc(C#CC3CCCCC3)cc2O[C@@H]1CN(C)Cc1cccnc1	4.4	-36.8	-1.7	-1.5	-20.0	-11.9
COc1ccc(CN(C)C[C@@H]2OCCCC[C@@H](C)Oc3ccc(NS(C)(=O)=O)cc3C(=O)N([C@H](C)CO)C[C@H]2C)cc1	·	-10.2	·	·	·	2.5
CCOC(=O)C1(C)CCCCN1C(=O)c1cccc(Cl)c1 (stereo not drawn)	-1.9	95.6*	-9.5	1.6	-13.7	5.8
C[C@H](CO)N1C[C@H](C)[C@@H](CN(C)Cc2ccc(-c3ccccc3)cc2)Oc2ccc(NC(=O)Cc3cn(C)c4ccccc34)cc2CC1=O	3.0	-42.7	·	-1.4	-19.8	-13.9
Cc1noc(C)c1NC(=O)N(C)C[C@H]1Oc2ccc(NC(=O)CCCN(C)C)cc2CC(=O)N([C@@H](C)CO)C[C@@H]1C	31.2*	24.0	5.6	0.0	8.3	5.3
C[C@H]1CCCCO[C@H](CN(C)C(=O)Cc2ccccc2)[C@@H](C)CN([C@@H](C)CO)C(=O)c2cc(N(C)C)ccc2O1	·	-5.5	·	·	·	-6.6
COc1cc2c(cc1OC)C(Cc1ccc(O)cc1)NCC2 (stereo not drawn)	6.4	70.1*	5.7	4.4	-1.6	5.8
